# Counter-ions that a name gives are not always drawn.
# What was measured:
# Assay in all cases: Euclidean distance of Cell Painting phenotypic profile (signed KS, 77 features) to DMSO centroid (dimensionless distance); 5 or 10 uM (library dependent); higher = stronger phenotypic change vs DMSO (phenoactivity)
# Details in all cases: 48 h
# [1] = system: 786-O
# In short: (§1)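 Phenoactivity is defined as the Euclidean distance from a compound profile to the median vehicle profile. Each profile comprised 77 Harmony features, scored as signed Kolmogorov-Smirnov statistics versus same-plate vehicle wells, then plate-position corrected, correlation-weighted and replicate-averaged at the top dose. Five cancer lines and one healthy fibroblast line were exposed to library compounds for 48 h at 10 or 5 uM (0.1% DMSO final).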
# [2] = system: A549
# In short: as §1
# [3] = system: DU145
# In short: as §1
# [4] = system: FB
# In short: as §1
# [5] = system: HEPG2
# In short: as §1
# [6] = system: OVCAR4
# In short: as §1
Structure (SMILES),Euclidean distance [1],Euclidean distance [2],Euclidean distance [3],Euclidean distance [4],Euclidean distance [5],Euclidean distance [6]
CC(=O)OC(C)OC(=O)C(C)c1ccc(-c2ccccc2)c(F)c1 (stereo unspecified) [Flurbiprofen Axetil],1.28,0.882,0.893,1.57,1.39,1.44
CCN(CC)CCCC(C)Nc1c2ccc(Cl)cc2nc2ccc(OC)cc12 (stereo unspecified) [Quinacrine Dihydrochloride Dihydrate],4.25,5.06,4.71,6.12,4.78,4.71
COc1cc2c(cc1OC)C(=O)C(CC1CCN(Cc3ccccc3)CC1)C2 (stereo unspecified) [Donepezil],0.813,1.25,0.73,0.785,1.27,1.27
N=C(N)c1ccc(N=NNc2ccc(C(=N)N)cc2)cc1 [Diminazene Aceturate],1.25,1.11,1.1,0.72,2.06,0.868
CCCc1nn(C)c2c(=O)[nH]c(-c3cc(S(=O)(=O)N4CCN(C)CC4)ccc3OCC)nc12 [Sildenafil],1.51,0.754,0.716,1.08,0.767,1.17
CC(C(=O)O)c1cccc(C(=O)c2ccccc2)c1 (stereo unspecified) [Ketoprofen],1.28,0.765,2.29,0.989,0.77,1.42
Nc1ccc2cc3ccc(N)cc3nc2c1 [Proflavine],3.98,3.75,4,4.15,4.17,4.45
CNC(=O)Nc1ccc(-c2nc(N3CC4CCC(C3)O4)c3cnn(C4CCC5(CC4)OCCO5)c3n2)cc1,4.15,3.37,2.25,4.69,3.38,4.35
c1cnc(N2CCN(Cc3ccc4c(c3)OCO4)CC2)nc1 [Piribedil],1.19,0.769,1.21,1.05,0.645,0.899
N[C@@H](CSCCCO)C(=O)O [Fudosteine],1.5,1.77,0.71,1.34,0.516,1.3
COc1ccc(C(=O)NCc2ccc(OCCN(C)C)cc2)cc1OC [Itopride hydrochloride],1.63,0.807,0.903,0.871,1.09,0.695
O=C(/C=C/c1ccc(O)c(O)c1)O[C@H](Cc1ccc(O)c(O)c1)C(=O)O [Rosmarinic acid],0.778,0.874,0.818,0.847,0.532,0.722
O=C(CCc1ccc(O)cc1)c1c(O)cc(O)cc1O[C@@H]1O[C@H](CO)[C@@H](O)[C@H](O)[C@H]1O [Phlorizin],0.911,1.18,0.673,0.849,1.02,0.783
CC1CC(OC(=O)C(O)c2ccccc2)CC(C)(C)C1 (stereo unspecified) [Cyclandelate],1.19,1.12,1.02,0.843,0.782,1.02
Cc1ccccc1N1CCN(CCc2nnc3n2CCCC3)CC1 [Dapiprazole Hydrochloride],1.23,0.715,0.81,0.786,1.09,1.17
C[C@]12CC[C@@H]3c4ccc(O)cc4CC[C@H]3[C@@H]1CCC2=O [Estrone],0.82,0.907,0.761,1.21,0.472,0.764
Cc1ccc([N+](=O)[O-])cc1S(=O)(=O)N(C)/N=C/c1cnc2ccc(Br)cn12,3.41,4.67,2.87,2.69,2.06,4.4
O=C(O)CCC(=O)Nc1ccc(S(=O)(=O)Nc2nccs2)cc1 [Succinylsulfathiazole],0.988,0.655,0.789,1.1,1.01,2.02
COc1cc(/C=C/C(=O)CC(=O)/C=C/c2ccc(O)c(OC)c2)ccc1O [Curcumin],1.77,2.12,1.22,3.06,2.02,1.2
C[C@H]1O[C@@H](Oc2c(-c3cc(O)c(O)c(O)c3)oc3cc(O)cc(O)c3c2=O)[C@@H](O)[C@@H](O)[C@@H]1O [Myricitrin],1.28,0.726,1.03,1.54,0.535,0.952
Cc1ccc(C(=O)Nc2ccc(CN3CCN(C)CC3)c(C(F)(F)F)c2)cc1C#Cc1cnc2cccnn12,4.62,4.2,6.75,1.08,4.93,4.29
COc1ccc2cccc(CCNC(C)=O)c2c1 [Agomelatine],0.998,0.774,0.825,0.747,0.603,0.58
O=S1(=O)CCN(CN2CCS(=O)(=O)NC2)CN1 [Taurolidine],1.32,0.797,0.913,1.04,0.654,1.46
O=c1ccc2ccccc2o1 [Coumarin],1.02,0.975,1.08,1.25,0.824,1.2
CCOC(=O)c1ccc(N2NC(=O)C(=Cc3ccc([N+](=O)[O-])o3)C2=O)cc1,1.51,1.47,1.17,0.999,0.851,1.17
COc1ccc(F)c(F)c1C(=O)c1cnc(NC2CCN(S(C)(=O)=O)CC2)nc1N,2.79,3.51,2.68,2.58,3.18,4.31
